Results as given in the supplement of paper PMC13380429.

What follows are molecules tested on Vero E6 infected with SARS-CoV-2 (assay: inhibition of SARS-CoV-2 cytopathic effect; higher = more antiviral protection, active = above 15). Conditions: 833.33 nM; 48 h.

Structure (SMILES) | inhibition of SARS-CoV-2 cytopathic effect
COc1cccc2cc(-c3nc([C@H]4CC[C@H](C(=O)O)CC4)n4ncnc(N)c34)[nH]c12 | -0.9% (inactive)
O=C(O)c1ccccc1Nc1cccc(C(F)(F)F)c1 [flufenamic-acid] | 0.82% (inactive)
O=C(CCc1ccc(O)cc1)c1c(O)cc(O)cc1O [phloretin] | -0.49% (inactive)
N[C@@H](CS)C(=O)O [L-cysteine] | -1.16% (inactive)
CC(C)NCC(O)c1ccc2ccccc2c1 (stereo not drawn) [pronethalol] | 0.3% (inactive)
O=c1[nH]c2ccccc2n1C1CCN(CCCC(c2ccc(F)cc2)c2ccc(F)cc2)CC1 [pimozide] | -0.58% (inactive)
CC(C)NCC(O)COc1cccc2ccccc12 (stereo not drawn) [propranolol] | -0.01% (inactive)
N#C/C(=C\c1cccn1S(=O)(=O)c1cccc([N+](=O)[O-])c1)S(=O)(=O)c1ccc(F)cc1 | -2% (inactive)
Cc1csc(S(=O)(=O)N(CC(C)C)c2cc3c(cc2OCc2ccc(C(=O)O)cc2)CCC3)n1 | 2.51% (inactive)
CC(C)[C@@H](C)/C=C/[C@@H](C)[C@H]1CC[C@H]2C3=CC=C4C[C@@H](O)CC[C@]4(C)[C@H]3CC[C@]12C [ergosterol] | 2.74% (inactive)
O=C(NCCO)c1cc(C(=O)NCCO)cc(C(=O)NCCO)c1 | -1.25% (inactive)
C[C@H]1NC(=O)NC1=O [5-methylhydantoin-(D)] | -6.83% (inactive)
COc1ccc(C(=O)c2c(C)n(CCN3CCOCC3)c3cc(I)ccc23)cc1 | -0.63% (inactive)
